Compounds with a hit are over-represented: about 6.7% of the library has one in this group of screens.
BoNT-A LC inh2 – BoNT A light chain protease inhibition | inhibition, % at 10 µM | 360,000 compounds, 0.17% hits | multiplex microsphere protease substrate cleavage, flow cytometry
Mtb FBA inh – Mtb fructose-bisphosphate aldolase inhibition; purified M. tuberculosis FBA, fluorescence read-out; inhibition, % at 1 µM; P9WQA3; 360,000 compounds, 2.3% hits; in the data active means inhibition above about 27%
Target sequence (P9WQA3 whole entry, looked up): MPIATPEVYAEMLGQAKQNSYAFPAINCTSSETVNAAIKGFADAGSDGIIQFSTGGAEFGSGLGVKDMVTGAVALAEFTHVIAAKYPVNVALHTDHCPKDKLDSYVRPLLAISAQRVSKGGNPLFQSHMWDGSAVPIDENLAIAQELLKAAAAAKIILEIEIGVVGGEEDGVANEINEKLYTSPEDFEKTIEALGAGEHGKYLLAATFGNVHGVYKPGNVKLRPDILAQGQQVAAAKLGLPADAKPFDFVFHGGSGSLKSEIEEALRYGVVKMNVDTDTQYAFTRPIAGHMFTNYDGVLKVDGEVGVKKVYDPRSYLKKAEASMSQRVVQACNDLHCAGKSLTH
BoNT F protease – BoNT F light chain protease inhibition | 360,000 compounds, 0.22% hits | Multiplex microsphere protease cleavage assay, flow cytometry | inhibition, % at 10 µM; in the data active means inhibition above about 35%, passing the limit was not always enough; inconclusive means no clear call, values can overlap the other calls
Anthrax LF prot – anthrax lethal factor protease inhibition | AID 588501 | inhibition, % at 10 µM | 360,000 compounds, 0.12% hits | multiplex microsphere protease cleavage assay, LF
GDH-TPI counter – counter-screen for M. tuberculosis FBA inhibitors: GDH-TPI coupled enzymes | GDH-TPI coupled enzyme counterscreen, NADH absorbance | inhibition, % at 4.8 µM | 360,000 compounds, 1.2% hits | AID 588335; in the data active means inhibition above about 30%
Autofluor counter – counter-screen for toxin protease inhibitors: compound fluorescence; compound autofluorescence counterscreen, microsphere flow cytometry; active compounds read high; fluorescence intensity (concentration not given with the values); 360,000 compounds, 3.1% hits; in the data active means fluorescence intensity above about 16000; inconclusive means no clear call, values can overlap the other calls
Large screens that a line does not name were inactive. Unless noted, no stated cut-off is given here; in the data, active means inhibition above about 30%; inconclusive means no clear call, values can overlap the other calls; inactive means below that.

C/C=C/C=[N+](\[O-])C(C)/C(=N/O)c1ccc(F)cc1 (stereo not drawn)	Autofluor counter 16840
CC(C)(C)OC(=O)NCCc1nnc(SCc2c(Cl)cccc2Cl)o1	BoNT-A LC inh2 inconclusive, BoNT F protease inconclusive, Autofluor counter inconclusive
Cc1cccn2c(=O)c3cc(C(=O)NCc4ccco4)c(=N)n(C(C)C)c3nc12	Mtb FBA inh active, Autofluor counter 16268
COc1ccc(/C=C2\SC(=O)N(CC(=O)NN3CCN(C)CC3)C2=O)cc1OC	none
Cc1ccc(-c2cc(C(=O)O)c3sc(N4CCCCC4)nc3n2)cc1	Mtb FBA inh 163
c1nc(NC2CCCCCC2)c2[nH]cnc2n1	none
Cc1ccc(Cl)cc1N1CCN(CC(=O)Nc2ccc3[nH]c(=O)[nH]c3c2)CC1	Autofluor counter 19567
COCCNC(=O)c1cc2c(=O)n3cccc(C)c3nc2n(Cc2ccncc2)c1=N	Mtb FBA inh active
O=C(NC1CCCCC1)C1CN(S(=O)(=O)c2ccccc2)CCN1S(=O)(=O)c1ccccc1 (stereo not drawn)	Autofluor counter 24405
Cc1cc(C)n(-c2ccc(OCC(=O)O)nn2)n1	Autofluor counter 23964
COc1ccc(C(O)P(=O)(OC2CCCCC2)c2ccc(N(C)C)cc2)cc1OC (stereo not drawn)	Autofluor counter 22879
O=C(C1CCCN1C(=O)c1cccs1)N1CCc2ccccc21 (stereo not drawn)	none
CCc1ccc(-c2c(C)sc(NC(C)=O)c2C(N)=O)cc1	Autofluor counter 22107
COc1cc(C(=O)OCc2nc3ccsc3c(=O)[nH]2)c([N+](=O)[O-])cc1OC	none
CCCOc1ccc(-c2nnn(CC(=O)OCC)n2)cc1	Autofluor counter 22991
CC(C)(C)NC1=NCCNC(c2ccccc2)=C1	none
Cc1ccc(S(=O)(=O)c2nc(S(C)(=O)=O)sc2N2CCCCC2C)cc1 (stereo not drawn)	none
C=C(C)CSc1nnc(-c2ccc(OC)cc2)n1N	Autofluor counter 19732
Cc1cc(C)nc(N2CCC(C(=O)NCCc3ccc(Cl)cc3)CC2)n1	none
O=C1CCCc2nc(N3CCCCC3)sc21	GDH-TPI counter 32
CCCn1c2ccccc2c2nnc(SCC(=O)OC)nc21	Autofluor counter 20508
OC(CN1CCCCC1)c1ccc2c3c(cccc13)CC2 (stereo not drawn)	none
COc1ccc(/C=N/Nc2cc(C)nc(-n3nc(C)cc3C)n2)cc1	none
COc1cccc(CNC(=O)CCC(=O)N2CCSc3ccccc32)c1OC	none
COC(=O)c1ccc(CN2CCC(n3nccc3NC(=O)C3CCCC3)CC2)cc1	none
CCCOc1ccc(/C=c2\sc3ncnn3c2=O)cc1	none
O=C(NCCCN1CCOCC1)C1COc2ccccc2O1 (stereo not drawn)	Autofluor counter 16494
CC(Oc1ccc2ccc(=O)oc2c1)C(=O)NCCCn1ccnc1 (stereo not drawn)	none
CCOC(=O)C1C(=O)NC(N2CCCCC2)=NC1C(C)C (stereo not drawn)	none
CN(C)c1ccc(/C=N\NC(=O)c2ccc(Cn3cc(Cl)cn3)cc2)cc1	GDH-TPI counter 35
CC(C)(C)C(=O)CSc1ncccn1	none
Cc1cccc(OCC(=O)NNc2c3ccccc3nc3ccccc23)c1	Autofluor counter 21560
NC(=O)NC(c1ccccc1)c1ccccc1	none
COc1ccc(N2CC(C(=O)NCCc3ccc(OC)c(OC)c3)CC2=O)cc1 (stereo not drawn)	Autofluor counter 22233
CC(=O)c1ccc(N2CCN(S(=O)(=O)c3ccc4c(c3)C(Cl)(Cl)C(=O)N4)CC2)cc1	GDH-TPI counter 32
CCCOC(=S)N/C(=N\S(=O)(=O)c1ccccc1)c1ccccc1	Autofluor counter 23253
Cc1ccc(-n2c(=O)c3sccc3n(Cc3cc(=O)n4ccccc4n3)c2=O)cc1	none
O=S(=O)(O)c1ccc(O)c2cc(Nc3ccccc3)ccc12	none
O=C(c1cc(-c2cccs2)on1)N1CCc2ccccc2C1	Autofluor counter 22720
O=C(c1ccccc1Cl)N1CCc2ccccc2C1	Autofluor counter 17580
CCOC(=O)c1sc(SC)c2c1CCCC2=O	none
Cc1cc(C)cc(OCC(=O)Nc2nonc2NC(=O)COc2cc(C)cc(C)c2)c1	BoNT-A LC inh2 inconclusive, Autofluor counter 18944
NC(=O)C1CCN(CCC(=O)Nc2ccc(F)c(F)c2)CC1	none
COc1cc(/C=C2\SC(=S)N(NS(=O)(=O)c3ccccc3)C2=O)cc(OC)c1OC	none
COc1ccc(-c2cc(C(F)(F)F)n3nc(C(=O)N4CCOCC4)nc3n2)cc1	GDH-TPI counter 44
COc1cc(NC(=S)NC(C)(C)C)c(OC)cc1Cl	none
Cc1ccc(-n2c(=S)sc3c(=O)n(-c4ccccc4F)c(SCC(=O)O)nc32)cc1C	none
COc1ccc(NC(=O)C#Cc2ccccc2)cc1OC	GDH-TPI counter 34.3
CC(=O)COc1ccc2c(C)c(-c3ccccc3)c(=O)oc2c1	none
CCOC(=O)Cc1csc(NC(=O)CCN2C(=O)c3cccc([N+](=O)[O-])c3C2=O)n1	none
CCc1nnc(NC(=O)CN2CCN(C3CCCCC3)CC2)s1	none
C=CCn1c(SCC(=O)c2ccc(NS(=O)(=O)c3ccccc3)cc2)nnc1-c1cccs1	BoNT-A LC inh2 inconclusive, GDH-TPI counter 35, Autofluor counter 20128
Cc1c(C(=O)Nc2ccncc2)oc2ccccc12	none
Cc1ccccc1OCCOCCN1CCCCCC1	none
O=c1nc(/C=C/c2ccc(O)c(O)c2)oc2ccccc12	GDH-TPI counter 44
Cc1cc(C)cc(SCc2noc(C(=O)NCCCN3CCOCC3)c2C(=O)NCCCN2CCOCC2)c1	none
N/C(=N\[N+](=O)[O-])N/N=C/c1ccc(O)cc1	GDH-TPI counter 36.9
N#Cc1ccsc1NC(=O)c1ccccn1	Autofluor counter 22222
Cc1c(CCC(=O)O)c(=O)oc2cc(O)ccc12	Mtb FBA inh active
COC(=O)C1=C(C)OC(N)=C(C#N)C1c1cc(OC)c(OCC(N)=O)cc1Cl (stereo not drawn)	BoNT-A LC inh2 inconclusive, Autofluor counter 23456
Cc1cc2nc(C)n(CCCN)c2cc1C	Autofluor counter 22118
Cc1cc(Br)ccc1NC(=O)CN(C)C(=O)c1ccccc1OCc1c(C)noc1C	none
CC1CCCC(C)N1CCCNC(=O)c1cc2c(s1)-c1ccccc1OC2 (stereo not drawn)	Mtb FBA inh active
CCCCCCCn1c(=N)n(CC(=O)c2ccco2)c2ccccc21	Anthrax LF prot 72, Autofluor counter inconclusive
C(=N\Nc1nc2ccccc2s1)/c1ccco1	GDH-TPI counter 42
NC(=O)COc1ccccc1/C=C1/SC(=O)N(CC(=O)N2CCc3ccccc3C2)C1=O	none
Cc1ccc2cc(C#N)c(NCc3ccco3)nc2c1	Mtb FBA inh 116
COc1ccccc1NC(=O)CC1S/C(=N/N=C2\CCCc3ccccc32)NC1=O (stereo not drawn)	none
CN(c1ccccc1C(=O)Nc1cccc(Cl)c1Cl)S(C)(=O)=O	Autofluor counter 22508
CCCCNC(=O)c1cc2c(=O)n3cccc(C)c3nc2n(Cc2ccncc2)c1=N	Mtb FBA inh 151, Autofluor counter 24016
O=c1[nH]c(=O)n(-c2ccc(F)cc2)c2c1C(C(F)(F)F)(C(F)(F)F)N=C(c1ccc(F)cc1)N2	none
O=C(OCC(=O)N1CCCC1)c1cc(Br)ccc1Cl	none

Screens (PubChem)
